In PubChem BioAssay (EPA / NIEHS) one finds outcome data, which are given here for 10 compounds.

Active and inactive are the calls of the source. Rule for the calls: active = hit-call score of the fitted dose curve at least 0.9, where 1 is the maximum; inactive = score below 0.9.

E-selectin (Homo sapiens), sequence (P16581 whole entry, looked up): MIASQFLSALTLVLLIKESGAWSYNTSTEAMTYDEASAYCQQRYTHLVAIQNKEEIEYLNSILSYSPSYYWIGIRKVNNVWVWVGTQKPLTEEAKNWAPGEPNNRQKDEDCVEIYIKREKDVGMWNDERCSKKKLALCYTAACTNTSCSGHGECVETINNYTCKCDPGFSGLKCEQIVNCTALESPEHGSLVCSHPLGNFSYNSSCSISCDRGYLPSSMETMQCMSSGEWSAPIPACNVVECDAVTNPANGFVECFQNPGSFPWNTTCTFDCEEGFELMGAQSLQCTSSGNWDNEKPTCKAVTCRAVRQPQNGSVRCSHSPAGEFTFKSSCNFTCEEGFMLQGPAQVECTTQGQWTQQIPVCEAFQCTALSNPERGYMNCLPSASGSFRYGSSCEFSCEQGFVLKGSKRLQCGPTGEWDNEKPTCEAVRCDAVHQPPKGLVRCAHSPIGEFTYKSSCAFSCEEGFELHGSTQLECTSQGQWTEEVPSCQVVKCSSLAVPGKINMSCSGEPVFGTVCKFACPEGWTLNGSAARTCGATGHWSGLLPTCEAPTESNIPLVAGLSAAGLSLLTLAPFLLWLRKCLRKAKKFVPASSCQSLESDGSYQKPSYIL

Read-out in this assay: E-selectin (Homo sapiens) (UniProt P16581)
In words: BSK_IMphg_ESelectin: BioMAP Diversity Plus: IMphg Assay for Eselectin Biomarker Activity (AID 2284291). The note with it: primary human endothelial cells with macrophages. The protocol: BSK_IMphg is a cell-based, multiplexed-readout assay that uses venular endothelial cells and macrophages, a human vascular primary cell, with measurements taken at 24 hours after chemical dosing in a microplate: 96-well plate.BSK_IMphg_ESelectin is an assay component measured in the BSK_IMphg assay. It measures E-selectin antibody related to regulation of gene expression using ELISA technology.Data from the assay component BSK_IMphg_ESelectin was analyzed at the endpoint, BSK_IMphg_ESelectin, in the positive analysis fitting direction relative to DMSO as the negative control and baseline of activity. Using a type of binding reporter, gain or loss-of-signal activity can be used to understand protein changes. To generalize the intended target to other relatable targets, this assay endpoint is annotated to the 'cell adhesion molecules' intended target family, where the subfamily is 'selectins'.
The levels of cell surface (or secreted, indicated by the prefix "s") biomarker endpoints were measured by ELISA. Overt cytotoxicity to cells in confluent adherent cultures (all systems other than the BT system) was assessed by measuring total protein levels using sulforhodamine B (SRB) staining in parallel cultures at the time of biomarker measurements, indicated as SRB endpoints. For proliferation assays for adherent cell types, individual cell types are cultured at sub-confluence and relative cell numbers quantified by SRB staining at time points optimized for each system (48 h: 3C and CASM3C systems; 72 h: BT and HDF3CGF systems; 96 h: SAg system). SRB was performed by staining cells with 0.1% SRB after fixation with 10% TCA and reading wells at 560 nm.Viability and proliferation of PBMC (T cells) was quantified by Alamar Blue reduction for the SAg and BT systems. For PBMC viability (referred to as PBMC Cytotoxicity within the assay endpoint names), cells were plated (75,000/well in a 96-well plate) and then chemical samples added for 1 h before addition of activators, SEB and TSST-1 (20 ng/mL final concentration each). Cells were incubated for 90 h. Then, Alamar Blue (20 uL/well) (Invitrogen, Cat DAL1100) was added for 6 h, and the plates were read with a fluorescence microplate reader at 546/580 nm (excitation/emission). For PBMC proliferation, cells were plated and activated as above but incubated for only 16 h prior to addition of Alamar Blue. Plates were read after 6 h.
Turning to `NCC(F)(F)C(F)(F)C(F)(F)C(F)(F)F`, the result was inactive.

For the compound `FC(F)(F)C(F)(F)C(F)(F)C(F)(F)C(F)(F)C(F)(F)I`, the result was inactive.

`FC(F)(F)COC(OCC(F)(F)F)OCC(F)(F)F`: the result was inactive.

Turning to `OC(O)(C(F)C(O)(O)C(F)(F)F)C(F)(F)F`, the result was inactive.

For `O=S(=O)(O)CCC(F)(F)C(F)(F)C(F)(F)C(F)(F)C(F)(F)C(F)(F)F`, the outcome was inactive.

On to `O=C(Cl)C(F)(F)C(F)(F)C(F)(F)C(=O)Cl`, for which the result was inactive.

In the case of `C[Si](C)(C)C(F)(F)C(F)(F)C(F)(F)F`, the result was inactive.

Regarding `FC(F)C(F)(F)COCC1CO1` (stereo not given), the result was inactive.

As for `FC(F)=C(F)C(F)(F)C(F)(F)C(F)(F)C(F)(F)C(F)(F)C(F)(F)F`, the result was inactive.

As to `OCCC(F)(F)C(F)(F)C(F)(F)C(F)(F)F`, the outcome was inactive.
